Assay outcomes as filed in PubChem BioAssay.
In the library only some 13% were active in any assay of this set; here they are far more common.
CHOP inh: inhibitors of CHOP promoter induction, primary screen, cell-based, unfolded protein response, luciferase reporter; 3.8% of 220,000 active; AID 2732, 2010; inhibition, % at 10 µM; CHO-K1 CHOP-promoter luciferase, tunicamycin-induced, 15-18 h;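 active means compounds that reduced the stress-induced luciferase reporter signal by more than about 70% of percent inhibition, limit read from the data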
Lmaj promast: Leishmania major promastigote growth inhibition, primary screen | 9% of 200,000 active | Leishmania major promastigotes, resazurin fluorescence viability | inhibition, % at 10 µM; in the data active means inhibition above about 50%;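 further: promastigotes grown with compound for 44 hours at 28 °C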
RAM network inh: inhibitors of the yeast RAM network, primary screen, dse1pr::URA3 reporter, 5-FOA selection | AID 868, 2007 | inhibition, % at 50 µM | 1.8% of 190,000 active | S. cerevisiae dse1pr::URA3 reporter, 5-FOA growth OD615, 2 d; analog-sensitive cbk1-as2 kinase mutant strain;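 active means inhibition above a set limit, 3 SD over mean compound inhibition, cut at about 8.4% in these data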;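 further: inhibition rescues growth on 5-FOA so higher OD means more RAM inhibition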
WT yeast gro inh: growth inhibition of WT strain, primary screen, mitochondrial fusion inhibitor project, WT and mutant strains, chemical genetic; mitochondrial fusion phenotypic screen; inhibition, % at 10 µM; 2.1% of 190,000 active; AID 1362, 2008; in the data active means inhibition above about 58%; tested in S. cerevisiae
Hits are given with their value; 0 = inactive; - = no result shown.

SMILES	CHOP inh	Lmaj promast	RAM network inh	WT yeast gro inh
CCN1CCN(C(=O)c2cnn3c(C(F)F)cc(-c4ccc(C)cc4)nc23)CC1	0	98	0	0
Cc1ccccc1CN(C)CC(=O)Nc1cccc(S(=O)(=O)N(C)c2ccccc2)c1	0	71	0	0
O=Cc1cnc(N2CCOCC2)nc1	0	0	0	0
COc1ccc(CCNc2oc(-c3ccc(OC)c(OC)c3)nc2C#N)cc1	0	0	11	0
O=C(COc1cc(Cl)c(Cl)cc1Cl)N1CCN(c2ccccn2)CC1	0	0	0	0
N#Cc1ccc(-c2cn(-c3ccccc3)c3[n+]2CCCS3)cc1	0	0	0	0
Fc1ccc(Nc2nc(N/N=C/c3ccco3)nc(N3CCCCC3)n2)cc1	0	83	0	82
CCOc1ccc(/C(O)=C/C(=O)C(=O)Nc2ccc(S(=O)(=O)NC(C)=O)cc2)cc1	0	0	0	0
COC(=O)C1CCN(C(=O)COC(=O)[C@@H]2CC(O)CN2S(=O)(=O)c2ccc3c(c2)OCCO3)CC1 (stereo not given in full)	0	51	0	0
CCN(CC)C(=S)NC(=O)c1ccc(Cl)cc1Cl	0	0	0	0
CCOC(=O)N1CCC(n2c(SCC(=O)NCCc3ccc(S(N)(=O)=O)cc3)nc3ccccc3c2=O)CC1	0	0	0	0
COc1ccc(-c2cc(C(=O)OCC(=O)Nc3cc(C)on3)c3ccccc3n2)cc1OC	88	0	0	0
Cc1ccc(Cn2c(=N)n(CC(O)COc3ccccc3)c3ccccc32)cc1 (stereo not given)	0	100.5	0	0
Cc1ccc(NC(=O)CCn2cc(C(F)(F)F)ccc2=O)cc1	0	-	-	-
C/C(Cn1nc([N+](=O)[O-])cc1C)=N\NC(=O)c1cccc(Br)c1	0	86	0	0
CCCCCC(=O)Nc1nc(C)c(-c2csc(Nc3cc(Cl)ccc3C)n2)s1	0	0	0	0
CCOC(=O)C1CCCNC1=O (stereo not given)	0	-	-	-
Nc1nc(Nc2cccc(F)c2)nc(NCc2ccco2)c1[N+](=O)[O-]	84	-	-	-
O=S(=O)(c1ccc2nc(SCc3ccc(Cl)cc3)[nH]c2c1)N1CCOCC1	0	81	0	0
O=c1c2c(nc3n1CCCCC3)-c1ccccc1CC21CCCCC1	0	0	9.9	78
CCn1c(SCC(=O)Nc2ccc3c(c2)OCCO3)nnc1-c1c[nH]c2ccccc12	0	60	0	0
CCOc1ccc(C(=O)NC(=S)Nc2ccccc2OC)cc1[N+](=O)[O-]	0	0	0	0
CCOc1c(Nc2ccc(C(C)C)cc2)c(=O)c1=O	0	-	-	-
CCC(C)n1c(=O)c(C(=O)Nc2ccccc2S(N)(=O)=O)c(O)c2ccccc21 (stereo not given)	0	0	0	65
CC(=O)C1=C(O)CC(c2ccccc2)CC1=NCCc1c(C)[nH]c2ccc(C)cc12 (stereo not given)	0	0	0	0
SMILES	CHOP inh	Lmaj promast	RAM network inh	WT yeast gro inh
COc1ccc([C@@]2(O)c3c(ccc(CC=C(C)C)c3O)NC(=O)[C@@H]2OC)cc1	0	-	-	-
N=C(N)SCCc1ccc(CCSC(=N)N)cc1	0	-	-	-
CCOc1ccc2nc(NCCCNS(=O)(=O)c3ccccc3)c(C#N)cc2c1	0	0	9.7	0
COc1cc(C(c2c(C)[nH][nH]c2=O)c2c(C)[nH][nH]c2=O)ccc1OCc1ccc([N+](=O)[O-])cc1	0	98.4	0	0
COC(=O)c1ccc(C(C(=O)NCc2ccccc2)N(Cc2cccs2)C(=O)c2cnccn2)cc1 (stereo not given)	0	0	0	0
Cc1nn(-c2cc(C)c3ccccc3n2)c2c1C1C(C2)C1(C)C (stereo not given)	0	0	0	63
CC(C)OC(=O)c1cc2c(=O)[nH]c(C(Cl)(Cl)Cl)nc2o1	0	0	0	0
Cc1ccccc1CSCCNC(=O)COc1ccc(Cl)cc1	75	0	0	0
Cc1cccc(N(CC(=O)Nc2ccccc2-c2ccccc2)S(=O)(=O)c2ccccc2)c1C	0	50.1	0	0
CCC(C)C(NC(=O)C1CCC(C)CC1)C(=O)NC(CCSC)C(=O)OC (stereo not given)	0	68	0	0
CN1CCN(C(=S)Nc2cccc(C(F)(F)F)c2)CC1	0	83	0	0
Cc1cccc(C(=O)N[C@H](C(=O)Nc2nc(C)cs2)C(C)C)c1	0	64	0	0
O=C(O/N=C\c1ccc(N2CCCCC2)c([N+](=O)[O-])c1)c1ccc(Cl)cc1Cl	0	0	10	0
CSCCC(NC(=O)C1CCC(C)CC1)C(=O)O (stereo not given)	0	0	0	0
CC(C)c1ccc(/C=C/C(=O)Nc2ccc(CN3CCOCC3)cc2)cc1	0	-	-	-
CCn1c(=N)n(CC(=O)c2ccc(OC)cc2)c2ccccc21	0	95	0	0
O=C(OCC(=O)N1CCN(S(=O)(=O)c2ccccc2)CC1)c1ccc([N+](=O)[O-])o1	0	95	0	0
Cc1ccc(C(=O)Nc2ccc(S(=O)(=O)N3CCCC3)cc2)s1	0	0	0	0
CC(=O)NC(Cc1cccc(F)c1)C(=O)NC1CCN(c2nnnn2-c2ccccc2)CC1 (stereo not given)	0	0	0	0
COc1ccc(Nc2nc(N)c([N+](=O)[O-])c(NCCO)n2)cc1	0	-	-	-
CCOC(=O)c1c(C)[nH]c(N=Nc2cccc(OC)c2)c1C	0	0	0	0
O=C(NC1CCN(Cc2ccccc2)CC1)C1COc2ccccc2O1 (stereo not given)	0	92	0	0
COc1ccc(/C=C/c2nc3ccccc3n2Cc2ccccc2OC)cc1	0	65	0	75
CCC[N+](CC#Cc1ccccc1)(CCC)CC(=O)OC	0	0	0	0
O=C(CNC(=O)c1ccccc1)NC1(C(=O)NC2CCCCC2)CCCCC1	0	0	0	0
SMILES	CHOP inh	Lmaj promast	RAM network inh	WT yeast gro inh
CCc1c(C)nc(Nc2nc(C)c3ccc(OC)cc3n2)[nH]c1=O	0	94	0	62
CCNC(=S)Nc1ccc(-c2nc3ccccc3[nH]2)cc1	0	0	0	0
S=C(NC1CCCCC1)N1CCN(Cc2ccccc2)CC1	0	0	0	0
Cc1ccc(-c2cc(C(=O)OCC(=O)Nc3cc(C)on3)c3ccccc3n2)c(C)c1	89	0	0	0
Brc1cc(Cc2nnc(-c3ccccc3)o2)c(Br)s1	0	-	-	-
CCN1C(=O)/C(=c2\sc3nc(=O)c(Cc4ccccc4)nn3c2=O)c2ccccc21	0	-	-	-
CCn1nc(C)c(Br)c1C(=O)Sc1ccccc1Cl	0	-	-	-
O=C(Nc1sc2c(c1C(=O)O)CCCCC2)c1ccco1	0	0	0	0
CC(=O)CSc1nnc2c3ccccc3nc(C(C)(C)C)n12	0	0	0	0
O=C(O)C1CCN(c2ccccc2[N+](=O)[O-])CC1	0	0	0	0
COC(=O)C(CCSC)NC(=O)C(NC(=O)C1CCC(C)CC1)C(C)C (stereo not given)	0	69	0	0
O=C(c1cc2c(s1)-c1ccccc1OC2)N1CCCC1	0	0	0	0
Cc1ccc(S(=O)(=O)N(C)C)cc1NC(=O)COC(=O)/C=C/c1ccc2c(c1)OCO2	0	0	9.3	0
COCCN1C(=O)/C(=C/c2ccc(OCc3ccc(C(=O)O)cc3)c(OC)c2)SC1=Nc1ccccc1	0	0	0	58.9
